# Reference: the supplement of paper PMC10849652
# About 7,900 targets were measured; listed, in parts, are those with a hit and a random draw of the rest. About 0.6% of all pairs of compound and target were hits. Unmarked numbers belong to inactive results.
# Assays:
# Test in all cases: log2 fold change, soluble protein after heating vs DMSO (PISA); higher = thermal stabilisation; K562 cells, 10 uM, 30 min; active = over 0.2 and 3.5 SD of the protein, either way, in both replicates (recomputed)
# [1] = compound: NC(=O)Nc1cc(-c2cccc(F)c2)sc1C(=O)N[C@H]1CCCNC1
# Summary of the method: (§1)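 K562 cells at 2×10^6 cells/mL were treated for 30 min with 10 μM compound, and aliquots were heated for 3 min over 48°C-58°C before pooling. Extraction used PBS with 0.5% NP-40 at 4°C, and soluble protein was the supernatant after 21,000xg for 90 min, measured by TMTpro 16plex LC-MS/MS with channel sums equalised. Thermal stability values, relative to control samples and from duplicates, are log2 fold changes.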
# [2] = compound: NC(=O)c1cnc(N[C@@H]2CCCC[C@@H]2N)nc1Nc1cccc(-n2nccn2)c1
# Summary of the method: as §1
# [3] = compound: NC1(c2ccc(-c3nc4ccn5c(=O)[nH]nc5c4cc3-c3ccccc3)cc2)CCC1
# Summary of the method: as §1
# [4] = compound: NCC(=O)Nc1ccc(-n2nc(C(F)(F)F)cc2-c2ccc3c(ccc4ccccc43)c2)cc1
# Summary of the method: as §1
# [5] = compound: Nc1ccccc1NC(=O)c1ccc(CNC(=O)OCc2cccnc2)cc1 [entinostat]
# Summary of the method: as §1
# [6] = compound: O=C(CCCCCCC(=O)Nc1ccccc1)NO [vorinostat]
# Summary of the method: as §1
# [7] = compound: O=C(CCCCCCNC(=O)c1cnc(N(c2ccccc2)c2ccccc2Cl)nc1)NO [citarinostat]
# Summary of the method: as §1
# [8] = compound: O=C(O)c1ccc2c(c1)nc(Nc1cccc(Cl)c1)c1ccncc12 [silmitasertib]
# Summary of the method: as §1
# [9] = compound: O=C1NC(=O)C(c2cnc3ccccn23)=C1c1cn2c3c(cc(F)cc13)CN(C(=O)N1CCCCC1)CC2
# Summary of the method: as §1
# [10] = compound: c1cc(OCCN2CCCCC2)cc(-c2n[nH]c3ccc(-c4nnc[nH]4)cc23)c1
# Summary of the method: as §1
# [11] = compound: c1cn2cc(-c3ccc4cn[nH]c4c3)nc(Nc3ccc(N4CCOCC4)cc3)c2n1 [entospletinib]
# Summary of the method: as §1
# Chain of UniProt Q9BZL4 (Q9BZL4 whole entry, looked up): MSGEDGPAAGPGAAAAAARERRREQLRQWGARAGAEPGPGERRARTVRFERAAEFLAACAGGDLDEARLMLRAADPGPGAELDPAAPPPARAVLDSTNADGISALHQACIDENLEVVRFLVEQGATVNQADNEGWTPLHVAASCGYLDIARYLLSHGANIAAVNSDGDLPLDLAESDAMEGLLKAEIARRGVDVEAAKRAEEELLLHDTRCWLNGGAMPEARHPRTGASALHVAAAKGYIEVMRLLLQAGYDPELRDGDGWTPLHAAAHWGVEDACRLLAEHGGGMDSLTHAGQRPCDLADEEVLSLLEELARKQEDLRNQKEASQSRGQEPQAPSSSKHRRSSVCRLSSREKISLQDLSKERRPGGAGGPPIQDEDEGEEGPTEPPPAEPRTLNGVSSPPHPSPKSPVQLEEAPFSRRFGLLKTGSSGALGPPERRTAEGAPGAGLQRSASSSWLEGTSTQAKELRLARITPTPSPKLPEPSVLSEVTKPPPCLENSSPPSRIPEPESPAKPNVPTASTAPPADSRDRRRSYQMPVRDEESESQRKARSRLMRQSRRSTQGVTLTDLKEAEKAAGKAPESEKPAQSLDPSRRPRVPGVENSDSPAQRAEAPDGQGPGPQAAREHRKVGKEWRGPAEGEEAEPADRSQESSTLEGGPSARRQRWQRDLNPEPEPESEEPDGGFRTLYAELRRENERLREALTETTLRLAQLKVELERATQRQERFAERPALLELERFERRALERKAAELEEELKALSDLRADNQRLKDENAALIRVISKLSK
# Chain of UniProt P06737 (P06737 whole entry, looked up): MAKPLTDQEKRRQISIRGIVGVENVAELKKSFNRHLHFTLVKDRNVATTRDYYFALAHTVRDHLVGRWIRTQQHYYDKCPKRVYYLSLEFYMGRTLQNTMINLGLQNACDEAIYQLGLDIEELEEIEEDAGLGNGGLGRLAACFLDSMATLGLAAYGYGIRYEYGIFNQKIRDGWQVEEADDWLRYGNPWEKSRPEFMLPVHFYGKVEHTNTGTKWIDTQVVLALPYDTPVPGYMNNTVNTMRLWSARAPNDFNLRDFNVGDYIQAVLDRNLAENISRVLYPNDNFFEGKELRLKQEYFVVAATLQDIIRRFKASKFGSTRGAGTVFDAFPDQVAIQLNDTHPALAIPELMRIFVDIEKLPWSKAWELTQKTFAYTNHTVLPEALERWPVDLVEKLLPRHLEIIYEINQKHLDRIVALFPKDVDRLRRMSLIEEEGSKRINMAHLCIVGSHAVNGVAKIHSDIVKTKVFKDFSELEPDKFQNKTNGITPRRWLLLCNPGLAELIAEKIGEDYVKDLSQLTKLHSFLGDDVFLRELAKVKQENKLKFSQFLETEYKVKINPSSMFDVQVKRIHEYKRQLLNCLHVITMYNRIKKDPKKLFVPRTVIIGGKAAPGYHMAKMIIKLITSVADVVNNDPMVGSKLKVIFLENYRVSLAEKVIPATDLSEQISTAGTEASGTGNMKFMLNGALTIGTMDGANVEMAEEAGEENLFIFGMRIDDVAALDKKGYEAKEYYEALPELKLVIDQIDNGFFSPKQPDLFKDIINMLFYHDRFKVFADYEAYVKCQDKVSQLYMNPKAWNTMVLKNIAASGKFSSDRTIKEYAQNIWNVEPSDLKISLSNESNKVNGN
# Chain of UniProt O95997 (O95997 whole entry, looked up): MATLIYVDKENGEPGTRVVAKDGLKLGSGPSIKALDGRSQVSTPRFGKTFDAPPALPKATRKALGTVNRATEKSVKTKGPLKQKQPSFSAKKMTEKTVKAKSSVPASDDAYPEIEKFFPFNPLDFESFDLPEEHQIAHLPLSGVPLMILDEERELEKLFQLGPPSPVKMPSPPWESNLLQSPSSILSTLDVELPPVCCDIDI
# Chain of UniProt Q15126 (Q15126 whole entry, looked up): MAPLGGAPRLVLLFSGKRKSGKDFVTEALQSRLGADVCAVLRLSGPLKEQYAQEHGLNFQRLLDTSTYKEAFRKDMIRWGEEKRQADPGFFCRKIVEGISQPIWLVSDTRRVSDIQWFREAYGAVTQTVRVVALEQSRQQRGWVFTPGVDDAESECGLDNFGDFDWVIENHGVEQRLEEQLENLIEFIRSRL
# Chain of UniProt Q9NYI0 (Q9NYI0 whole entry, looked up): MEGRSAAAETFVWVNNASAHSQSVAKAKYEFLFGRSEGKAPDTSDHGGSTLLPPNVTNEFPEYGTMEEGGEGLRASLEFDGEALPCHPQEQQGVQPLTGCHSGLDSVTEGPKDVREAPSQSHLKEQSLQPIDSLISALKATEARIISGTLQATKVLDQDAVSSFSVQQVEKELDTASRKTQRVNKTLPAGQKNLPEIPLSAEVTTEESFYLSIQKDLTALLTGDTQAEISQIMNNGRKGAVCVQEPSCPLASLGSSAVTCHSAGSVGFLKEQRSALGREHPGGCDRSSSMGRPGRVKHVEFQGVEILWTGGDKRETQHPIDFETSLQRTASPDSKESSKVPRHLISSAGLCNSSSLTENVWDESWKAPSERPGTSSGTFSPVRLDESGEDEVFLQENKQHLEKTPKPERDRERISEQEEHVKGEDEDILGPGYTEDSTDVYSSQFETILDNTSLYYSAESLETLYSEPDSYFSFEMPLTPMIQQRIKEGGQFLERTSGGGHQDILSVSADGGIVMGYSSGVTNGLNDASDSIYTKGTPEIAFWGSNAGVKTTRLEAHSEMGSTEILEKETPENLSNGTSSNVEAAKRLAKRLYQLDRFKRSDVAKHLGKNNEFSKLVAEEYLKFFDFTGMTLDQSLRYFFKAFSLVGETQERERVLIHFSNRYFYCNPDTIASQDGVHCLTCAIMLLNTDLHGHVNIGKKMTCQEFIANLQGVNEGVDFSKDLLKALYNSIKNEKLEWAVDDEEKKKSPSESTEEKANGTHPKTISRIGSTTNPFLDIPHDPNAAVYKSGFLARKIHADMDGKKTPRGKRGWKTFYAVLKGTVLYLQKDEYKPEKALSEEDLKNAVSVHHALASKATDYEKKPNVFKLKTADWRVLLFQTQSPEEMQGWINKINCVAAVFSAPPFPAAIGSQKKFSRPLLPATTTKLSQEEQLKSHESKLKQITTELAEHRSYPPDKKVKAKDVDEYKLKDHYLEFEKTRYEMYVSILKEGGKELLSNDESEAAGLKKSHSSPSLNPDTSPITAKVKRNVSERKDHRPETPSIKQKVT
# Chain of UniProt Q7RTV0 (Q7RTV0 whole entry, looked up): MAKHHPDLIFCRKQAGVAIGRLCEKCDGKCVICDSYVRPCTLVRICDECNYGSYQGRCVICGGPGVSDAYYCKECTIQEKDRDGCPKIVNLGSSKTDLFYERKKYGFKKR
# Chain of UniProt Q13362 (Q13362 whole entry, looked up): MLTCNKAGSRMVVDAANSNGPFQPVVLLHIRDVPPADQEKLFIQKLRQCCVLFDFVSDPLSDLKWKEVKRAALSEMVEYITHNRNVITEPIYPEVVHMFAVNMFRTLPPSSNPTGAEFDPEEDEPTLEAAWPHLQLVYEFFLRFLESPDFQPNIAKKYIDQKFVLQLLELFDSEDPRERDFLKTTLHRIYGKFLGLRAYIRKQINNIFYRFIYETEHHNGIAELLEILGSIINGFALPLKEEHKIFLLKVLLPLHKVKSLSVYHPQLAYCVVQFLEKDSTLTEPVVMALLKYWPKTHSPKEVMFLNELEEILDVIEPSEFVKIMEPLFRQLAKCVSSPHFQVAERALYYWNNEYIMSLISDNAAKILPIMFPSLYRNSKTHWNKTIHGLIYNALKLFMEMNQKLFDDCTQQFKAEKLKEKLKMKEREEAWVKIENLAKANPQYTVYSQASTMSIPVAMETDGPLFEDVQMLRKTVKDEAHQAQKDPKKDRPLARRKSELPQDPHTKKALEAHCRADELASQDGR
# Chain of UniProt Q15004 (Q15004 whole entry, looked up): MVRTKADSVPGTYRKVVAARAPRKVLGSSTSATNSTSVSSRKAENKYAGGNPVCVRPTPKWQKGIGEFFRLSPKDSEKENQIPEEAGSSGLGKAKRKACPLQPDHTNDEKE
# Chain of UniProt Q12974 (Q12974 whole entry, looked up): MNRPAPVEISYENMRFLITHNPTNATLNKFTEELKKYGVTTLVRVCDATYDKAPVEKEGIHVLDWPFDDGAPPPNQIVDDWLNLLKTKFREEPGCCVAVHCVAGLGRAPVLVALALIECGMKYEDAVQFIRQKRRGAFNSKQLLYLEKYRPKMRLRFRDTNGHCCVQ
# Chain of UniProt P27815 (P27815 whole entry, looked up): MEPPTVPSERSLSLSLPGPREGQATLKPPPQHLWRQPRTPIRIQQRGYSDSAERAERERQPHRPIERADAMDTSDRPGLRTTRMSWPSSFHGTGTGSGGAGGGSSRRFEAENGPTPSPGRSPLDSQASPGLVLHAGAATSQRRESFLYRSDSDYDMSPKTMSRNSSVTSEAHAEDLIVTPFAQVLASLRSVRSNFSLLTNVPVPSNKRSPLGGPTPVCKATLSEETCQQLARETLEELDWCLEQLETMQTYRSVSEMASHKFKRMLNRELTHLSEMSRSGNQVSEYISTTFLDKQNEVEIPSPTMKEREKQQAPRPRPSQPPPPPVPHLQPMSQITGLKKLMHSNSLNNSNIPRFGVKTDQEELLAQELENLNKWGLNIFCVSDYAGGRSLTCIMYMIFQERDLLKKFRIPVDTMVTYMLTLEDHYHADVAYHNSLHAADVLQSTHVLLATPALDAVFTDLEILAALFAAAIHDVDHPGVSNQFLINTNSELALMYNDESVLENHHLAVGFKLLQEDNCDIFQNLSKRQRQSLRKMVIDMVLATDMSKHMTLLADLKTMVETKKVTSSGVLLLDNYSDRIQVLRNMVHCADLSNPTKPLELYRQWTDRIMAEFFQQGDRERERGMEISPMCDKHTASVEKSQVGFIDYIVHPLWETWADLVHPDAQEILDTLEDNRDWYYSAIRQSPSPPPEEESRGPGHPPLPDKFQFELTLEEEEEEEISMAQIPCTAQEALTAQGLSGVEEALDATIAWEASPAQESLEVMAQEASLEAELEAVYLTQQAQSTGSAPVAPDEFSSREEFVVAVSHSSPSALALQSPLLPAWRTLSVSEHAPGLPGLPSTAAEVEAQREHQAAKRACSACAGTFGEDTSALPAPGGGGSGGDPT
Target,log2 fold change [1],log2 fold change [2],log2 fold change [3],log2 fold change [4],log2 fold change [5],log2 fold change [6],log2 fold change [7],log2 fold change [8],log2 fold change [9],log2 fold change [10],log2 fold change [11]
PHF5A (UniProt Q7RTV0),-0.004,0.009,0.101,0.051,-0.017,-0.08,0.014,0.082,-0.024,-0.003,-0.101
PTP4A2 (UniProt Q12974),-0.161,-0.286,0.079,-0.023,0.011,,0.016,0.052,-0.168,-0.045,-0.019
PNPLA4 (UniProt P41247),0,-0.118,-0.357,0.131,-0.093,,0.602,0.012,,-0.071,0.003
PMVK (UniProt Q15126),-0.04,-0.001,-0.114,0.29,-0.08,-0.134,,0.065,0.048,,
PRKAR1B (UniProt P31321),0.001,0.085,0.129,0.045,-0.015,-0.031,0,0.07,0.024,-0.142,0.231
POLR2M (UniProt Q6EEV4),0.027,-0.09,-0.065,-0.056,-0.148,,0.029,0.03,-0.122,-0.009,0.056
PARN (UniProt O95453),0.012,-0.042,-0.1,-0.087,0.015,0.03,0.056,0.028,-0.069,-0.082,-0.06
PTTG1 (UniProt O95997),-0.006,-0.098,-0.015,-0.071,0.035,-0.043,0.027,-0.002,-0.023,-0.128,-0.027
PRKD3 (UniProt O94806),-0.565,-0.263,-0.285,-0.213,0.34,0.096,,0.021,,,
PI4K2B (UniProt Q8TCG2),0.092,0.704 (active),-0.08,-0.069,0.066,-0.021,0.075,0.051,,0.111,-0.005
PCBP1 (UniProt Q15365),0.007,-0.015,-0.069,-0.021,0.044,0.055,0.075,0.028,-0.046,0.002,-0.042
PRKCQ (UniProt Q04759),-0.337 (active),-0.135,-0.198,-0.052,0.002,0.035,0.001,0.002,-0.021,-0.187,0.017
PYGL (UniProt P06737),0.135,0.012,-0.023,0.016,0.028,0.01,0.039,0.034,-0.043,-0.041,-0.088
PBX2 (UniProt P40425),0.089,-0.016,-0.203,-0.065,0.058,0.196,,0.003,-0.168,,
PHKA1 (UniProt P46020),0.03,0.046,-0.202,,-0.005,0.013,0.128,0.004,0.027,-0.068,0.063
PCLAF (UniProt Q15004),-0.007,0.035,0.109,0.012,-0.04,-0.045,0.035,-0.009,0.008,-0.066,-0.132
PCID2 (UniProt Q5JVF3),-0.019,,-0.103,0.06,0.12,0.199,-0.004,0.038,-0.15,0.062,0.014
PSMA3 (UniProt G3V4X5),,,,-0.055,,,,,,,
PUM1 (UniProt Q14671),,0.058,,,,-0.037,,,,,

Target,log2 fold change [1],log2 fold change [2],log2 fold change [3],log2 fold change [4],log2 fold change [5],log2 fold change [6],log2 fold change [7],log2 fold change [8],log2 fold change [9],log2 fold change [10],log2 fold change [11]
PCF11 (UniProt O94913),,-0.047,-0.333,-0.179,,-0.04,0.001,-0.113,,0.112,-0.745 (active)
PPP2R5C isoform 2 (UniProt Q13362),,,-0.183,,,,0.069,-0.064,,0.105,-0.041
PTEN isoform 2 (UniProt P60484),,,,,,0.024,0.089,,,0.066,0.025
POLR2E (UniProt P19388),,0,-0.021,-0.02,,-0.115,-0.001,0.134,0.117,-0.088,0.032
POLB (UniProt P06746),-0.103,,,,0.107,-0.106,0.189,,0.113,-0.026,-0.156
PSMA3 (UniProt H0YJ03),,-0.059,,-0.048,,,0.081,,,0.143,-0.059
PPP1R12C (UniProt Q9BZL4),-0.151,,-0.031,-0.022,0.072,0.487,-0.008,0.122,-0.073,-0.278,0.038
PSMB9 (UniProt P28065),-0.122,-0.102,,0.029,-0.118,0.086,-0.028,,-0.061,0,-0.251
PIGH (UniProt Q14442),,-0.021,-0.087,-0.021,,0.18,0.031,0.093,-0.128,-0.05,-0.034
PSMC1 (UniProt G3V4X1),,,,,,0.168,,,,,
PHC3 isoform 7 (UniProt Q8NDX5),0.158,,-0.125,,0.1,,0.172,-0.018,0.567 (active),-0.014,-0.215
PSMD8 (UniProt K7ERW6),,,,-0.417,,,,,,,
PEX5 isoform 4 (UniProt P50542),0.019,0.002,,0.041,0,,,,0.163,,
PRKD2 (UniProt M0R346),-0.279,,,,0.032,0.021,,,-0.15,,
PMS2CL (UniProt Q68D20),,,0.185,,,,,0.095,0.062,,
PSD3 (UniProt Q9NYI0),,-0.262 (active),-0.14,-0.113,,,0.017,-0.095,,-0.02,-0.013
PTP4A3 (UniProt O75365),,,,-0.105,,,,,,,
PDE4A (UniProt P27815),,-0.67 (active),,0.047,,,,,-0.017,,
PCNX1 (UniProt Q96RV3),,,0.042,-0.043,,,-0.237,-0.11,-0.14,-0.269,0.179
